PubChem BioAssay (Tox21)
Results filed as inconclusive are left out. Entries that show only a call come without a potency. The source made the active and inactive calls. Unless noted, calls come from the whole dose curve; as a rule, active = well fitted curve in the direction sought with a large enough effect in the repeat runs; inconclusive = weak or mixed curves; inactive = no such curve, though single readings can be large; an effect the other way counts as inactive or inconclusive.

Tests used:
[1] = biological target: Retinoic acid receptor RXR-alpha (Homo sapiens) (UniProt P19793); experiment: qHTS assay to identify small molecule agonists of the RXR signaling pathway (AID 1159527; calls by dose curve; note: nearly all actives have a fitted effect of over 35% in size)
Procedure, shortened: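 Agonist mode; 9-cis retinoic acid positive control. HEK 293T UAS-bla reporter cells, 2% charcoal-stripped FBS, 16 hr compound exposure at 37 C/5% CO2. LiveBLAzer B/G FRET substrate 2 hr RT; ex 405, em 460/530 nm.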

[2] = qHTS assay to identify small molecule antagonists of the retinoid acid receptor (RAR) signaling pathway - cell viability counter screen (AID 1159551); note: nearly all actives have a fitted effect of over 35% in size
Procedure, shortened: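 Cells (C3RL4) are plated, incubated overnight, dosed with compound in DMSO, then given retinol at 1 uM final. After 6 h at 37 C, CellTiter-Glo is added and luminescence read following 30 min at room temperature.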

[3] = qHTS assay to identify small molecule antagonists of the retinoic acid receptor (RAR) signaling pathway (AID 1159552; note: nearly all actives have a fitted effect of over 50% in size)
Procedure, shortened: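 Luminescence from a RARE luciferase reporter in C3RL4 cells served as read-out. Cells received compounds together with 1 uM final retinol and incubated 6 hr at 37 C before detection reagent was added for 30 min at room temperature.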

[4] = qHTS assay to identify small molecule agonists of the retinoic acid receptor (RAR) signaling pathway (AID 1159553); note: potency is the fitted concentration of half-maximal effect
Procedure, shortened: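 Seed C3RL4 reporter cells at 1,000 per well and incubate overnight at 37 C. Add compounds in DMSO, incubate 6 hr. Add luciferase reagent, wait 30 min at room temperature, read luminescence.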

[5] = qHTS assay to identify small molecule agonists of the constitutive androstane receptor (CAR) signaling pathway - cell viability counter screen (AID 1224836); note: series mostly up to about 92 µM; nearly all actives have a fitted effect of over 45% in size
Procedure, shortened: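 Viability read-out: CellTiter-Fluor fluorescence after 23 h compound exposure at 37 C/5% CO2 in double-stable HepG2-CYP2B6-hCAR cells, with PK11195 present at 0.75 uM final; compounds tested in 15-point titration.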

[6] = biological target: Nuclear receptor subfamily 1 group I member 3 (Homo sapiens) (UniProt Q14994); experiment: qHTS assay to identify small molecule antagonists of the constitutive androstane receptor (CAR) signaling pathway (AID 1224838);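 note: HepG2 cells stably expressing hCAR with CYP2B6 luciferase reporter stimulated by CITCO; nearly all actives have a fitted effect of over 40% in size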
Procedure, shortened: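 Antagonist mode used CITCO at a final 50 nM to activate CAR in human hepatoma HepG2 cells carrying stable hCAR and a 2.2 kb CYP2B6 promoter-luciferase construct. Compounds were tested at 15 concentrations over 24 h, with luminescence as the end point.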

[7] = biological target: Nuclear receptor subfamily 1 group I member 3 (Homo sapiens) (UniProt Q14994); experiment: qHTS assay to identify small molecule agonists of the constitutive androstane receptor (CAR) signaling pathway (AID 1224839); note: nearly all actives have a fitted effect of over 15% in size; note: potency is the fitted concentration of half-maximal effect
Procedure, shortened: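 Luminescence read-out (ONE-Glo, 30 min, room temperature) from double-stable HepG2-CYP2B6-hCAR cells exposed 24 h to 15-point compound series in presence of 0.75 uM PK11195 final.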

[8] = qHTS assay to identify small molecule antagonists of the estrogen related receptor signaling pathway with the pleiotropic PPARgamma coactivator (PGC) from Tox21 10K library - cell viability counter screen (AID 1224840; active = well fitted cell-killing curve with a large enough effect in the repeat runs, not every such curve was filed as active; note: nearly all actives have a fitted effect of over 40% in size)
Procedure, shortened: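 Multiplexed viability counter screen in the PGC/ERR cell line: cells treated with DMSO-dissolved compounds for 17.5 hours at 37 C, then viability measured as CellTiter-Fluor fluorescence.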

[9] = qHTS assay to identify small molecule antagonists of the estrogen related receptor signaling pathway with the pleiotropic PPARgamma coactivator (PGC) from Tox21 10K library (AID 1224841; call rule not given here; note: series mostly up to about 92 µM; actives are mostly falling curves and most rising ones were filed inactive; nearly all actives have a fitted effect of over 50% in size)
Procedure, shortened: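 Steps: plate 2,000 PGC/ERR cells per well; incubate 6 h at 37 C with 5% CO2; transfer compounds from DMSO stocks by pin tool; incubate 18 h at 37 C; add One-Glo; measure luminescence 30 min later.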

[10] = qHTS assay to identify small molecule agonists of the RXR signaling pathway - cell viability counter screen (AID 1159529); note: series mostly up to about 77 µM; nearly all actives have a fitted effect of over 50% in size
Procedure, shortened: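 Luminescence from CellTiter-Glo (30 min, RT) measured viability in the same wells as the beta-lactamase reporter readout. Cells: GeneBLAzer RXR-alpha HEK 293T, 2% charcoal-stripped FBS. Compound exposure 16 hr, 37 C.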

[11] = qHTS assay to identify small molecule antagonists of the estrogen related receptor (ERR) signaling pathway from Tox21 library - cell viability counter screen (AID 1224834); note: nearly all actives have a fitted effect of over 30% in size
Procedure, shortened: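 ERR cells, 2,000/well; 6 h settle at 37 C/5% CO2; pin-tool compound transfer in DMSO; 17.5 h at 37 C; CellTiter-Fluor, 30 min; fluorescence intensity.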

[12] = biological target: Luciferin 4-monooxygenase (Photinus pyralis) (UniProt P08659); experiment: qHTS assay to identify small molecule inhibitors of firefly luciferase (AID 1224835); note: nearly all actives have a fitted effect of over 25% in size; note: potency is the fitted concentration of half-maximal effect
Procedure, shortened: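 Inhibition of purified Photinus luciferase is measured by luminescence. Substrate levels (D-luciferin, ATP) sit at their KM values. Each compound is tested in a concentration series.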

[13] = qHTS assay to identify small molecule antagonists of the constitutive androstane receptor (CAR) signaling pathway - cell viability counter screen (AID 1224837); note: series mostly up to about 92 µM; nearly all actives have a fitted effect of over 45% in size
Procedure, shortened: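 Viability was measured with CellTiter-Fluor in a HepG2 line carrying stably transfected hCAR and a CYP2B6-2.2kb construct. Cells were exposed for 23 hr at 37 C to 15 compound concentrations with 50 nM CITCO as agonist.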

[14] = qHTS assay to identify small molecule agonists of the estrogen related receptor signaling pathway with the pleiotropic PPARgamma coactivator (PGC) from Tox21 10K library (AID 1224842); note: nearly all actives have a fitted effect of over 15% in size
Procedure, shortened: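 Luminescence from One-Glo (30 min, room temperature) measured after PGC/ERR cells had 18 h at 37 C with pinned compound (23 nL in DMSO). Cells had been seeded at 2,000 per well and pre-incubated 6 h.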

[15] = biological target: Thyrotropin receptor (Homo sapiens) (UniProt P16473); experiment: qHTS assay to identify small molecule agonists of the thyroid stimulating hormone receptor (TSHR) signaling pathway (AID 1224843; calls by dose curve; note: nearly all actives have a fitted effect of over 45% in size; note: potency is the fitted concentration of half-maximal effect)
Procedure, shortened: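 A cell-based cAMP HTRF format was run in TSHR-transfected HEK293 cells, 800 per well. Treatment: 30 min, room temperature. Detection: 1 h with labelled cAMP and anti-cAMP cryptate. Concentration-response over 15 points, three replicates.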

[16] = qHTS assay to identify small molecule antagonists of the estrogen related receptor (ERR) signaling pathway - cell viability counter screen (AID 1224818); note: series mostly up to about 46 µM
Procedure, shortened: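 ERR cells, 2,000/well; 6 h settle at 37 C/5% CO2; compound pin transfer (DMSO); 17.5 h at 37 C; CellTiter-Fluor, 30 min, fluorescence read.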

[17] = qHTS assay to identify small molecule antagonists of the estrogen related receptor signaling pathway with the pleiotropic PPARgamma coactivator (PGC) cell viability counter screen (AID 1224822;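 note: series mostly up to about 46 µM; viability read after 17.5 h compound exposure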)
Procedure, shortened: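 Multiplexed viability counter screen run in PGC/ERR cells treated with compounds for 17.5 h at 37 C; live-cell protease signal measured by CellTiter-Fluor fluorescence.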

Sequence of Thyrotropin receptor (Homo sapiens) (P16473 whole entry, looked up): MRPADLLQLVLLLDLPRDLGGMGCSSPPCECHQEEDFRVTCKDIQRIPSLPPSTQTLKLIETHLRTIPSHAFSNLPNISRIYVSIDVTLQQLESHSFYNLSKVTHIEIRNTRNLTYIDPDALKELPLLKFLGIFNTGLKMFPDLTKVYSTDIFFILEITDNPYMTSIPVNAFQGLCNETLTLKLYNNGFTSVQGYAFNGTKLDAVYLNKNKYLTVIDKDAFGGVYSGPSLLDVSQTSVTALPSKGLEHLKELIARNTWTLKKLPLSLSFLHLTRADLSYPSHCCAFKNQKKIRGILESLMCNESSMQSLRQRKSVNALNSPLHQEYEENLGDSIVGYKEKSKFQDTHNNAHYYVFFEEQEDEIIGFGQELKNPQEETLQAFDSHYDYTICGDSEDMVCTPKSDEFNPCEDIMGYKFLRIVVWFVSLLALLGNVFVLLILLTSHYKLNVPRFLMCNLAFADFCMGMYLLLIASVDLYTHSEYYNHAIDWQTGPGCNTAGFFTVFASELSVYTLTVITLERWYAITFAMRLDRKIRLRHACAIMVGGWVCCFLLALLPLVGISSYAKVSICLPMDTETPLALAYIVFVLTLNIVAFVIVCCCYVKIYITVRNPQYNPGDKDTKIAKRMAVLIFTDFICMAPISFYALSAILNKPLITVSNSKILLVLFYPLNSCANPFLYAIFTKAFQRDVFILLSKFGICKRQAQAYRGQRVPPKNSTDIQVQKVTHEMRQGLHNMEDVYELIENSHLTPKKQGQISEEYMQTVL
Sequence of Nuclear receptor subfamily 1 group I member 3 (Homo sapiens) (Q14994 whole entry, looked up): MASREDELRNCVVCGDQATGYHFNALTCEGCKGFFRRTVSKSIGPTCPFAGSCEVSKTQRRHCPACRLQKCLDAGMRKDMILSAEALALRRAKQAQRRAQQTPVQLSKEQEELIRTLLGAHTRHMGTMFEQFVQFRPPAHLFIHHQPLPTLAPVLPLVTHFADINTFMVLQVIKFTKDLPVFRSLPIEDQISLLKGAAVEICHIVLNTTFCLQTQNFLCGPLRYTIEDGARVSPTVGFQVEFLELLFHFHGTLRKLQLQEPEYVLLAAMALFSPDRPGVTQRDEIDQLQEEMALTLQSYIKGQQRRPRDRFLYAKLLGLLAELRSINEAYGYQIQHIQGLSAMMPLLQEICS
Sequence of Luciferin 4-monooxygenase (Photinus pyralis) (P08659 whole entry, looked up): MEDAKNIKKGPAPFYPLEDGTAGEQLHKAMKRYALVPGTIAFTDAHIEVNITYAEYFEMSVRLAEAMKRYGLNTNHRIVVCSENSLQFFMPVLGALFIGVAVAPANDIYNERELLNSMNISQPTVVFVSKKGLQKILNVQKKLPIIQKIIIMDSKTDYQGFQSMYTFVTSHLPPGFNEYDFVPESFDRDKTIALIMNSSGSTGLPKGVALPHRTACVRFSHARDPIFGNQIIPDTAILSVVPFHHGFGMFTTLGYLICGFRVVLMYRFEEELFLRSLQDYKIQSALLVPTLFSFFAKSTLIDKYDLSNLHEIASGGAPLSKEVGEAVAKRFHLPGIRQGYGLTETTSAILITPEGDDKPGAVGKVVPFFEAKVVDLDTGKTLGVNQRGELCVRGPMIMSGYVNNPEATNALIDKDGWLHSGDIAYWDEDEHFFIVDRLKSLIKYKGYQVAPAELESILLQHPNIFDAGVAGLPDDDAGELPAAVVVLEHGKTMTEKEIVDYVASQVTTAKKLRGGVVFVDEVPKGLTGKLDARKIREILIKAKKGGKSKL
Sequence of Retinoic acid receptor RXR-alpha (Homo sapiens) (P19793 whole entry, looked up): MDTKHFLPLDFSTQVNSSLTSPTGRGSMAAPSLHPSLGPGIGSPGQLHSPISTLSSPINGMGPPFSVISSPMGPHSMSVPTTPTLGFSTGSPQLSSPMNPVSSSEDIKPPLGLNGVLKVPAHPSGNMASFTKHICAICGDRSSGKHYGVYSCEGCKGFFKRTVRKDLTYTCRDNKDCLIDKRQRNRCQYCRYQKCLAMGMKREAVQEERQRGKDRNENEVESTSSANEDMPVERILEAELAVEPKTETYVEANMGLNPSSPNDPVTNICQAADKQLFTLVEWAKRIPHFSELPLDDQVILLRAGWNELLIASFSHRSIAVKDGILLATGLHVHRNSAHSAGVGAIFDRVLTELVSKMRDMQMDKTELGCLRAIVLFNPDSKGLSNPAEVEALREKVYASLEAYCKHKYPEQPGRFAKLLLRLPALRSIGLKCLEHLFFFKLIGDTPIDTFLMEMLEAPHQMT

| Structure (SMILES) | Potency [1] | Potency [2] | Potency [3] | Potency [4] | Potency [5] | Potency [6] | Potency [7] | Potency [8] | Potency [9] | Potency [10] | Potency [11] | Potency [12] | Potency [13] | outcome [14] | Potency [15] | outcome [16] | outcome [17] |
| --- | --- | --- | --- | --- | --- | --- | --- | --- | --- | --- | --- | --- | --- | --- | --- | --- | --- |
| COP(=S)(OC)Oc1c(Cl)cc(C)cc1Cl | inactive | inactive | inactive | inactive | inactive | inactive | 27.3 µM (active) | inactive | inactive | – | – | – | – | – | – | – | – |
| ClC(Br)Br | – | inactive | inactive | inactive | inactive | – | inactive | inactive | inactive | inactive | inactive | inactive | inactive | inactive | – | – | – |
| CC(C)(C)NCC(O)c1cc(Cl)c(N)c(Cl)c1 (centres undefined) | inactive | inactive | – | – | – | – | – | inactive | inactive | – | – | inactive | – | inactive | – | – | – |
| CCCSC(=O)N(CCC)CCC | inactive | inactive | – | – | inactive | inactive | inactive | – | – | – | inactive | inactive | inactive | – | inactive | – | – |
| CN1CCC(N(Cc2ccccc2)c2ccccc2)CC1 | inactive | inactive | – | – | inactive | inactive | inactive | inactive | – | – | – | inactive | – | – | 13.3 µM (active) | – | – |
| CSc1nc(N=[N+]=[N-])nc(NC(C)C)n1 | inactive | inactive | – | – | inactive | inactive | 54.5 µM (active) | inactive | – | – | – | inactive | inactive | – | inactive | – | – |
| Nc1c(Br)cc([N+](=O)[O-])cc1[N+](=O)[O-] | inactive | – | inactive | inactive | inactive | inactive | – | inactive | inactive | – | – | inactive | inactive | inactive | inactive | – | – |
| COCC(=O)N(c1c(C)cccc1C)N1CCOC1=O | inactive | inactive | – | – | inactive | inactive | – | inactive | inactive | – | – | inactive | inactive | inactive | – | – | – |
| CC(C)NCC(O)c1ccc(N)c(C#N)c1 (centres undefined) | inactive | inactive | – | – | inactive | inactive | – | inactive | – | – | inactive | inactive | inactive | – | 0.0021 µM (active) | – | – |
| CCC#N | – | inactive | inactive | inactive | inactive | inactive | – | inactive | inactive | inactive | inactive | inactive | inactive | – | inactive | – | – |
| CCS(=O)(=O)CCSP(=O)(OC)OC | – | inactive | inactive | inactive | inactive | inactive | inactive | inactive | inactive | inactive | inactive | inactive | inactive | inactive | inactive | – | – |
| CCN(Cc1ccc(Cl)nc1)/C(=C/[N+](=O)[O-])NC | inactive | inactive | – | – | inactive | – | inactive | – | – | – | inactive | inactive | inactive | – | inactive | – | – |
| C(CCOCC1CO1)COCC1CO1 (centres undefined) | inactive | inactive | inactive | inactive | inactive | inactive | inactive | inactive | – | – | – | inactive | inactive | – | inactive | – | – |
| CC(C(=O)c1ccccc1)N(C)C (centres undefined) | inactive | inactive | – | – | inactive | – | – | – | – | – | inactive | inactive | inactive | – | – | – | – |
| CC(C1CC1)C(O)(Cn1cncn1)c1ccc(Cl)cc1 (centres undefined) | – | inactive | inactive | inactive | inactive | – | – | inactive | – | inactive | inactive | inactive | inactive | – | inactive | – | – |
| ClCC(Cl)Cl | inactive | inactive | – | – | inactive | inactive | inactive | inactive | – | – | – | inactive | inactive | – | – | – | – |
| CCCCc1c(C)nc(NCC)[nH]c1=O | inactive | inactive | – | – | inactive | inactive | inactive | inactive | inactive | – | inactive | inactive | inactive | – | inactive | – | – |
| CCCSP(=O)(OCC)Oc1ccc(Br)cc1Cl (centres undefined) | – | inactive | inactive | inactive | inactive | – | 13.3 µM (active) | inactive | – | inactive | inactive | inactive | inactive | – | – | – | – |
| O=C(CCCN1CCC(n2c(=O)[nH]c3ccccc32)CC1)c1ccc(F)cc1 | inactive | inactive | – | – | inactive | inactive | inactive | – | – | – | – | inactive | inactive | – | inactive | – | – |
| OCCBr | inactive | inactive | – | – | inactive | – | – | inactive | – | – | inactive | inactive | inactive | – | – | – | – |
| CCCSC(=O)Cl | – | inactive | inactive | inactive | inactive | – | inactive | inactive | – | inactive | inactive | inactive | inactive | – | – | – | – |
| COC(=O)C1=CCCN(C)C1 | inactive | inactive | – | – | inactive | inactive | – | inactive | – | – | inactive | inactive | inactive | – | inactive | inactive | inactive |
| O=C(N[C@H]1CN2CCC1CC2)c1cc2ccoc2cn1 | – | inactive | inactive | inactive | inactive | inactive | – | inactive | – | inactive | inactive | inactive | inactive | – | inactive | – | – |
| CCCCP(CCCC)CCCC | inactive | inactive | – | – | inactive | – | – | inactive | – | – | inactive | inactive | – | – | inactive | – | – |
| CNC(=O)N(C)c1nc2ccccc2s1 | – | inactive | inactive | 2.43 µM (active) | inactive | inactive | 24.3 µM (active) | inactive | inactive | inactive | inactive | 35.6 µM (active) | inactive | – | inactive | – | – |
